Reference: PubChem BioAssay (NCI)
Compounds without any hit were thinned out: in the full panel of roughly 79,000, 15% have a hit. Calls of active or inactive are those of the source. No stated cut-off is given here; in the data, active means growth inhibition above about 70%; inactive means the rest.

Assay: NCI Yeast Anticancer Drug Screen. Data for the rad18 strain (AID 177)
Settings: S. cerevisiae rad18 mutant growth inhibition, active compounds read high
Protocol: Growth inhibition of yeast strains with defined genetic alterations is measured as a screen for potential anti-cancer activity. Selected strains with alterations in DNA damage repair or cell cycle control were exposed to compounds and growth inhibition was measured relative to vehicle treated controls. The strain used in this assay is rad18

Measured: growth inhibition

O=[N+]([O-])c1cc2no[n+]([O-])c2cc1N1CCCCC1
inactive: at 1.2 µM 31%
active: at 3.7 µM 73% | at 11.0 µM 97% | at 33.0 µM 97% | at 100.0 µM 96%

Cc1ccc(CSC(N)=Nc2ccccc2)cc1C
inactive: at 1.2 µM 6% | at 3.7 µM -7% | at 11.0 µM 2% | at 33.0 µM 0% | at 100.0 µM 31%

CCCC/C=C/C(CC)(C(=O)OCC)C(=O)OCC
inactive: at 1.2 µM -1% | at 3.7 µM 3% | at 11.0 µM 4% | at 33.0 µM 3% | at 100.0 µM 7%

CC[C@@]1(O)C(=O)OCc2c1cc1n(c2=O)Cc2cc3c(N)cccc3nc2-1
inactive: at 1.2 µM -10% | at 3.7 µM -11% | at 11.0 µM -13% | at 33.0 µM -15% | at 100.0 µM -23%

O=C1c2cc([N+](=O)[O-])ccc2-c2cccc(F)c21
inactive: at 1.2 µM 45%
active: at 3.7 µM 78% | at 11.0 µM 90% | at 33.0 µM 93% | at 100.0 µM 89%

CCCCCCCCCCCCCCCCCCOCC(O)COP(=O)(O)OCC1OC(n2cc(F)c(=O)[nH]c2=O)CC1O (stereo not given)
active: at 33.0 µM 97% | at 100.0 µM 98%
inactive: at 1.2 µM 27% | at 3.7 µM -2% | at 11.0 µM 52%

Cn1c(=O)c2ccccc2c2ccccc21
inactive: at 1.2 µM 2% | at 3.7 µM 5% | at 11.0 µM 31%
active: at 33.0 µM 83% | at 100.0 µM 91%

Nc1ncncc1C(C1=C(O)COC1=O)C1=C(O)COC1=O
inactive: at 1.2 µM 1% | at 3.7 µM 0% | at 11.0 µM -1% | at 33.0 µM -3% | at 100.0 µM -4%
